Data from PubChem BioAssay (NCI).
The panel holds about 79,000 compounds, 15% with a hit somewhere; the sample as a whole holds those more often. Values without a mark were called inactive. Calls of active or inactive are those of the source. Cut-off read from the data, not from the text of the source: active = growth inhibition above about 70%; inactive = the rest.

Experiments:
[1] = NCI Yeast Anticancer Drug Screen. Data for the rad50 strain (AID 155);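 note: 0% = growth of vehicle-only cultures of the same strain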; details: S. cerevisiae rad50 strain growth inhibition, active compounds read high
Outline: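 Relative growth inhibition (compound vs vehicle) was measured in yeast with a defined repair-gene alteration.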

[2] = NCI Yeast Anticancer Drug Screen. Data for the mec2-1 strain (AID 157); details: S. cerevisiae mec2-1 strain, active compounds read high
Outline: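 Test agents were screened against the mec2-1 yeast strain, with defined DNA repair or cell cycle alteration. Growth was scored as inhibition against vehicle-only controls.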

[3] = NCI Yeast Anticancer Drug Screen. Data for the sgs1 mgt1 strain (AID 161);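 note: 0% = growth of cultures given vehicle only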; details: S. cerevisiae sgs1 mgt1 strain, active compounds read high
Outline: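 Genetically altered yeast, compound exposure, growth inhibition relative to vehicle.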

[4] = NCI Yeast Anticancer Drug Screen. Data for the cln2 rad14 strain (AID 165);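 note: 0% = growth equal to vehicle treated cultures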; details: S. cerevisiae cln2 rad14 strain, active compounds read high
Outline: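 Growth of compound-exposed yeast (cln2 rad14 genotype) measured and expressed as inhibition relative to vehicle.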

[5] = NCI Yeast Anticancer Drug Screen. Data for the bub3 strain (AID 167); details: S. cerevisiae bub3 mutant strain, active compounds read high
Outline: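 Screening used yeast with an engineered genetic alteration affecting cell cycle control. Compound-exposed cultures were compared with vehicle cultures, and reduced growth was taken as inhibition.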

[6] = NCI Yeast Anticancer Drug Screen. Data for the mlh1 rad18 strain (AID 175); details: S. cerevisiae mlh1 rad18 strain growth inhibition, active compounds read high
Outline: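 In this whole-cell yeast screen, a strain with altered DNA damage repair is challenged with compound, and its growth is measured against matched vehicle-treated controls.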

[7] = at 5.0 µM (retest, dose inferred, filed as 0.5)
[8] = at 50.0 µM (retest, dose inferred, filed as 5.0)

Compound `CC1=NN(c2nc(N)nc(NS(=O)(=O)c3cc(C)c(Cl)cc3S)n2)C(C)(C)C1` has a growth inhibition [1, 7] of 29%, a growth inhibition [1, 8] of 13% and a growth inhibition ([1]; at 50.0 µM) of 9.1%. It also gave a growth inhibition [2, 7] of -1%, a growth inhibition [2, 8] of -12% and a growth inhibition ([2]; at 50.0 µM) of -9.55%. It also gave a growth inhibition [3, 7] of -2%, a growth inhibition [3, 8] of 9% and a growth inhibition ([3]; at 50.0 µM) of 35.9%. It also gave a growth inhibition [4, 7] of 4%, a growth inhibition [4, 8] of 10% and a growth inhibition ([4]; at 50.0 µM) of 46.2%. The growth inhibition [5, 7] was 11%, the growth inhibition [5, 8] was -17% and the growth inhibition ([5]; at 50.0 µM) was 9.85%. For the same compound, the growth inhibition [6, 7] was -3%, the growth inhibition [6, 8] was 4% and the growth inhibition ([6]; at 50.0 µM) was 20%.
In the case of `O=C(OCCCN1CCCC1)C(c1ccccc1)C1CCCCC1` (centres undefined), the growth inhibition [1, 7] is reported as 20%, the growth inhibition [1, 8] is reported as 67% and the growth inhibition ([1]; at 50.0 µM) is reported as 63.8%. The growth inhibition [2, 7] was 9%, the growth inhibition [2, 8] was 87% (active) and the growth inhibition ([2]; at 50.0 µM) was 52.4%. The growth inhibition [3, 7] was 23%, the growth inhibition [3, 8] was 91% (active) and the growth inhibition ([3]; at 50.0 µM) was 85.9% (active). For the same compound, the growth inhibition [4, 7] was 13%, the growth inhibition [4, 8] was 81% (active) and the growth inhibition ([4]; at 50.0 µM) was 79.8% (active). For the same compound, the growth inhibition [5, 7] was 33%, the growth inhibition [5, 8] was 91% (active) and the growth inhibition ([5]; at 50.0 µM) was 54.4%. The growth inhibition [6, 7] was 42%, the growth inhibition [6, 8] was 95% (active) and the growth inhibition ([6]; at 50.0 µM) was 80.2% (active).
Compound `CC(=O)OCC1OC(Sc2ccc3ccccc3c2)C(OC(C)=O)C(OC(C)=O)C1OC(C)=O` (centres undefined) has a growth inhibition [1, 7] of 2%, a growth inhibition [1, 8] of -7% and a growth inhibition ([1]; at 50.0 µM) of 23.9%. For the same compound, the growth inhibition [2, 7] was 3%, the growth inhibition [2, 8] was 2% and the growth inhibition ([2]; at 50.0 µM) was 12.8%. The growth inhibition [3, 7] was 2%, the growth inhibition [3, 8] was 1% and the growth inhibition ([3]; at 50.0 µM) was 2.7%. It also gave a growth inhibition [4, 7] of 1%, a growth inhibition [4, 8] of -15% and a growth inhibition ([4]; at 50.0 µM) of 52.4%. For the same compound, the growth inhibition [5, 7] was 4%, the growth inhibition [5, 8] was 7% and the growth inhibition ([5]; at 50.0 µM) was 70.2% (active). It also gave a growth inhibition [6, 7] of 0%, a growth inhibition [6, 8] of -2% and a growth inhibition ([6]; at 50.0 µM) of 22%.
In the case of `NC(CSSCC(N)=NCCCCCSC12CC3CC(CC(C3)C1)C2)=NCCCCCSC12CC3CC(CC(C3)C1)C2`, the growth inhibition [1, 7] is reported as -2%, the growth inhibition [1, 8] is reported as 22% and the growth inhibition ([1]; at 50.0 µM) is reported as 99.2% (active). The growth inhibition [2, 7] was 1%, the growth inhibition [2, 8] was 11% and the growth inhibition ([2]; at 50.0 µM) was 99.6% (active). For the same compound, the growth inhibition [3, 7] was 1%, the growth inhibition [3, 8] was 12% and the growth inhibition ([3]; at 50.0 µM) was 99.5% (active). The growth inhibition [4, 7] was 3%, the growth inhibition [4, 8] was 2% and the growth inhibition ([4]; at 50.0 µM) was 98.8% (active). The growth inhibition [5, 7] was 5%, the growth inhibition [5, 8] was 15% and the growth inhibition ([5]; at 50.0 µM) was 98.7% (active). The growth inhibition [6, 7] was 0%, the growth inhibition [6, 8] was 16% and the growth inhibition ([6]; at 50.0 µM) was 99.3% (active).
With `O=C1CC(c2ccccc2)c2c(ccc3ccccc23)O1` (centres undefined) the growth inhibition [1, 7] was -1%, the growth inhibition [1, 8] was 90% (active) and the growth inhibition ([1]; at 50.0 µM) was 87% (active). The growth inhibition [2, 7] was 1%, the growth inhibition [2, 8] was 86% (active) and the growth inhibition ([2]; at 50.0 µM) was 62.2%. The growth inhibition [3, 7] was -1%, the growth inhibition [3, 8] was 86% (active) and the growth inhibition ([3]; at 50.0 µM) was 75.2% (active). For the same compound, the growth inhibition [4, 7] was 6%, the growth inhibition [4, 8] was 77% (active) and the growth inhibition ([4]; at 50.0 µM) was 45.5%. The growth inhibition [5, 7] was 6%, the growth inhibition [5, 8] was 86% (active) and the growth inhibition ([5]; at 50.0 µM) was 72% (active). The growth inhibition [6, 7] was -1%, the growth inhibition [6, 8] was 88% (active) and the growth inhibition ([6]; at 50.0 µM) was 72.8% (active).
`NC(=O)NNC(=O)NNC(N)=O` gave a growth inhibition [1, 7] of -4%, a growth inhibition [1, 8] of 9% and a growth inhibition ([1]; at 50.0 µM) of 0.95%. The growth inhibition [2, 7] was -2%, the growth inhibition [2, 8] was 1% and the growth inhibition ([2]; at 50.0 µM) was -4.8%. It also gave a growth inhibition [3, 7] of 3%, a growth inhibition [3, 8] of 4% and a growth inhibition ([3]; at 50.0 µM) of -20.2%. For the same compound, the growth inhibition [4, 7] was -1%, the growth inhibition [4, 8] was 3% and the growth inhibition ([4]; at 50.0 µM) was 70.8% (active). The growth inhibition [5, 7] was -4%, the growth inhibition [5, 8] was -8% and the growth inhibition ([5]; at 50.0 µM) was -3.5%. It also gave a growth inhibition [6, 7] of -3%, a growth inhibition [6, 8] of 9% and a growth inhibition ([6]; at 50.0 µM) of -3.85%.
Work on `Cc1cc(C)c(S(=O)(=O)n2ccnc2)c(C)c1` yielded a growth inhibition [1, 7] of -15%, a growth inhibition [1, 8] of -45% and a growth inhibition ([1]; at 50.0 µM) of -13.9%. For the same compound, the growth inhibition [2, 7] was 0%, the growth inhibition [2, 8] was -11% and the growth inhibition ([2]; at 50.0 µM) was -29.6%. The growth inhibition [3, 7] was -17%, the growth inhibition [3, 8] was -4% and the growth inhibition ([3]; at 50.0 µM) was -6.05%. For the same compound, the growth inhibition [4, 7] was -3%, the growth inhibition [4, 8] was 8% and the growth inhibition ([4]; at 50.0 µM) was 6.55%. The growth inhibition [5, 7] was -8%, the growth inhibition [5, 8] was -26% and the growth inhibition ([5]; at 50.0 µM) was 10.3%. For the same compound, the growth inhibition [6, 7] was -36%, the growth inhibition [6, 8] was -77% and the growth inhibition ([6]; at 50.0 µM) was -0.9%.
In the case of `OC(Cc1ccc(Br)cc1)CN1CCC(c2ccccc2)CC1` (centres undefined), the growth inhibition [1, 7] is reported as 98% (active), the growth inhibition [1, 8] is reported as 98% (active) and the growth inhibition ([1]; at 50.0 µM) is reported as 83.9% (active). For the same compound, the growth inhibition [2, 7] was 71% (active), the growth inhibition [2, 8] was 71% (active) and the growth inhibition ([2]; at 50.0 µM) was 74.5% (active). For the same compound, the growth inhibition [3, 7] was 97% (active), the growth inhibition [3, 8] was 97% (active) and the growth inhibition ([3]; at 50.0 µM) was 82.8% (active). For the same compound, the growth inhibition [4, 7] was 87% (active), the growth inhibition [4, 8] was 87% (active) and the growth inhibition ([4]; at 50.0 µM) was 78.9% (active). The growth inhibition [5, 7] was 83% (active), the growth inhibition [5, 8] was 83% (active) and the growth inhibition ([5]; at 50.0 µM) was 87.8% (active). The growth inhibition [6, 7] was 88% (active), the growth inhibition [6, 8] was 88% (active) and the growth inhibition ([6]; at 50.0 µM) was 79% (active).
